# A selection: hits, their analogues and other compounds. The true share with any hit is near 5.7%.
# A549 tox: counter-screen for Nrf2 inhibitors: cytotoxicity in A549 cells; A549 ARE-Fluc cells, CellTiter-Fluor viability, 18-24 h; Potency, µM (top dose mostly 46 µM), most hits filed as inhibitors; 0.16% of 390,000 active; AID 504648
#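 A549 ARE_Fluc cells in 5% FBS OPTI-MEM were exposed to compounds in concentration-response for 18-24 h at 37 deg C. Viability was read by CellTiter-Fluor fluorescence (Ex 405/Em 525) after 30 min, before the luciferase read.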
# Giardia kill: kills Giardia lamblia. Giardia lamblia trophozoite viability. activity change, % at 7.66 µM, hits read low. 0.15% of 340,000 active; in the data active = activity change below about -80%; inconclusive = between about -30% and that limit;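 note: parasites exposed to compound for two days anaerobically before the ATP read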
#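 Trophozoites 100 cells/well + cpd; 48 hrs, 37 deg C, anaerobic. ATPLite 1-Step added, 15-30 min RT, luminescence read (ATP-based viability).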
# Nrf2 inh: Nrf2 pathway inhibition; A549 ARE-Fluc reporter, luciferase luminescence, 18-24 h; Potency, µM (series often up to 46 µM), hits mostly inhibitors; AID 504444; 2.1% of 360,000 active; note: nearly all actives have a fitted effect of over 60% in size
#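 Nrf2 activity is the BugLite luminescence, read 15 min after reagent at room temperature, following CellTiter-Fluor cytotoxicity readout (30 min, 37C). Compound titrations were applied for 18-24 h to 5000 A549 ARE_Fluc cells/well in 5% FBS OPTI-MEM.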
# PI4K2A inh: PI4K2A (human) kinase inhibition; purified PI4K2A, ADP-Glo luminescence, 1 h; hits give low values; activity change, negative = inhibition, % at 76.9 µM; 0.13% of 420,000 active; AID 1346378; in the data active = activity change below about -50%; inconclusive = mostly about -30% to -49%
# Target sequence (Q9BTU6 whole entry, looked up): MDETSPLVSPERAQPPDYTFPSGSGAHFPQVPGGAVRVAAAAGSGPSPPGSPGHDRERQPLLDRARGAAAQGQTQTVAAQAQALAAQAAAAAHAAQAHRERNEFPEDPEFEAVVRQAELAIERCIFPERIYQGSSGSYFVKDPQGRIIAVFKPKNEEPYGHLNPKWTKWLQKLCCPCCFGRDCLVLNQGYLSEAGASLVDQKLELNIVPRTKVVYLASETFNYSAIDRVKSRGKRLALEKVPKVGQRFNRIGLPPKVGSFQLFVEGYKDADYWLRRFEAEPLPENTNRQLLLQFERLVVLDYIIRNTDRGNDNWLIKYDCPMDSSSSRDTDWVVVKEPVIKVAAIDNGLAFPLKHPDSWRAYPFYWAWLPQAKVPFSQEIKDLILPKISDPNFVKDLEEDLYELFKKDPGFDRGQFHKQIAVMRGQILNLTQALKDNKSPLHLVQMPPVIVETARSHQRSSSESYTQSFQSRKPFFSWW
#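 PI4K2A activity was measured by ADP-Glo luminescence: enzyme (4 ug/mL stock) and phosphatidylinositol (1.2 mM stock) in Tris pH 7.5/MgCl2/EGTA/Triton X-100 buffer were reacted with ATP (300 microM stock) for one hour at ambient temperature.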
# KB-V1 cytotox: KB-V1 MDR subline cytotoxicity; KB-V1 MDR cells viability, CellTiter-Glo, 72 h; Potency, µM (doses to about 46.1 µM), most hits filed as cytotoxic; 3.4% of 400,000 active; note: nearly all actives have a fitted effect of over 60% in size
#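 Cytotoxicity via CellTiter-Glo luminescence after 72 h compound exposure at 37 degrees C. Cells: drug-selected KB-V1 line, DMEM phenol-red free plus 10% FBS. Compounds tested at multiple concentrations; normalized data fitted to concentration-effect curves.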
# KB-3-1 tox: KB-3-1 parental cell cytotoxicity; KB-3-1 viability, CellTiter-Glo ATP luminescence, 72 h; Potency, µM (highest dose often 46.1 µM), actives largely listed as cytotoxic; 1.4% of 400,000 active; note: nearly all actives have a fitted effect of over 60% in size
#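 KB-3-1 parental drug-naive adenocarcinoma cells in DMEM/10% FBS, incubated 72 h at 37 C with pin-transferred compounds across a concentration series. Viability by CellTiter-Glo luminescence; concentration-response curves fitted after normalization.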
# Hits are given with their value; n = inactive; u = inconclusive; x = no result given; ! = not active in a repeat. Unless noted, calls come from the whole dose curve; as a rule, active = well fitted curve in the direction sought with a large enough effect; inconclusive = small, poorly fitted or top-dose-only effect, or another doubt; inactive = no such curve, though single readings can be large; an effect the other way counts as inactive or inconclusive.
SMILES,A549 tox,Giardia kill,Nrf2 inh,PI4K2A inh,KB-V1 cytotox,KB-3-1 tox
Cc1ccccc1CNC(=O)C1C2C=CC3(CN(Cc4ccccc4)C(=O)C13)O2 (centres undefined),x,x,x,n,x,x
Cc1cc(NC(=O)N2CCC(CN3CCCCCC3)CC2)ccc1Br,n,x,u,n,x,x
Cc1nnc(NC(=O)Nc2cccc(Cl)c2)s1,n,n,n,n,u,n
O=C(Nc1ccncc1)c1ccc2ccccc2c1,n,n,n,n,16µM,n
COc1ccc(OC)c(C2SCCN2S(=O)(=O)c2cccc(C(F)(F)F)c2)c1 (centres undefined),n,n,20.6µM,n,n,n
COc1ccc(CCN(Cc2nc3ccccc3c(=O)[nH]2)C(=O)c2ccco2)cc1,n,n,n,n,21µM,n
CCOC(=O)N1CCN(C(=O)C[C@@H]2C[C@@]3(C(=O)OC)CC(C)(C)CC=C3N(Cc3cccc4ccccc34)C2=O)CC1,x,x,x,n,18µM,n
O=C(C1CCCN(S(=O)(=O)c2ccc(Br)s2)C1)N1CCCCCC1 (centres undefined),n,n,x,n,u,u
O=C(NCCN1CCC(Cc2ccccc2)CC1)C1CCCN(S(=O)(=O)c2ccc([N+](=O)[O-])cc2)C1 (centres undefined),x,x,x,n,x,x
COc1ccccc1NC(=O)Nc1ccc(Cl)c(S(=O)(=O)Nc2ccccc2OC)c1,n,n,u,n,n,n
Cc1noc(C)c1-c1ccc2ncnc(NCc3ccc(F)cc3)c2c1,n,x,n,x,x,x
CCc1c(C)nc2ncnn2c1NCCc1ccc(OC)c(OC)c1,n,n,x,n,9.2µM,23µM
Cc1[nH]nc(N=CC2=C(O)CC(C)(C)CC2=O)c1-c1ccccc1,u,n,n,n,23.1µM!,u
Nc1ccc2nc(NC(=O)C3CCCCC3)sc2c1,n,n,u,n,n,n
Fc1ccccc1N1CCN(c2ncnc3c2nc2n3CCCCC2)CC1,n,x,n,n,u,n
O=C(NNC(=S)NC1CCCCC1)c1sc2ccccc2c1Cl,n,n,u,n,18µM,n
CCOn1c(=O)c(-c2cc3ccccc3o2)[n+]([O-])c2ccccc21,n,n,u,n,n,n
Cc1ccc(S(=O)(=O)N2CC(O)C[C@H]2C(=O)OCC(=O)N2CCN(c3ccc(F)cc3)CC2)cc1C (some centres undefined),n,n,16.4µM,n,n,u
C[C@@H]1/C=C/CC(=O)N2[C@H](CC(=O)N[C@@H]1c1ccccc1)C[C@@H](C)[C@H]2c1ccccc1,x,x,x,n,x,x
COc1ccc(N2CCN(C(=O)c3ccc4c(c3)OCO4)CC2)cc1,n,n,n,n,21µM,n
CN(c1cccc(Cl)c1)S(=O)(=O)c1cccc(C(=O)Nc2nc3ccccc3[nH]2)c1,n,n,u,n,u,15µM
O=C(O)c1cn(-c2ccccc2)nc1-c1ccc(Cl)cc1,n,n,n,n,n,n
CCCCCCCCNc1ccc(/C=C/c2ccnc3ccccc23)cc1,x,x,x,x,n,n
CC(C)CCn1c(O)c(N=NC(=O)c2ccco2)c2ccccc21,n,n,n,n,13µM,n
O=C(Nc1ccc(F)cc1F)C1CCN(C(=O)c2cnn(-c3ccccc3)c2-n2cccc2)CC1,n,x,n,n,n,n
SMILES,A549 tox,Giardia kill,Nrf2 inh,PI4K2A inh,KB-V1 cytotox,KB-3-1 tox
COc1cc(C(=O)O)ccc1OCc1c(C)noc1C,n,n,n,n,n,n
CNc1nc(SC)nc2ccccc12,n,n,n,n,n,n
CCc1ccc(-c2csc(NC(=O)c3cccnc3)n2)cc1,n,n,14.6µM,n,n,n
CCc1cc(C(=O)c2ccc(C)cc2)c(NC(=O)CCl)s1,n,n,n,n,u,23.1µM
COc1ccc(NC(=S)Nc2ccc(N)c([N+](=O)[O-])c2)cc1,n,n,n,-53,n,n
CSc1nc2cc(S(=O)(=O)N3CCCCC3)ccc2s1,n,n,n,n,15µM,u
CCN1CCN(c2ccc(Nc3ccnc4ccccc34)cc2)CC1,6.5µM,n,n,n,n,u
O=S(=O)(Nc1ccc2c3c(cccc13)CC2)c1ccccc1,x,x,x,n,n,n
O=C(N/C(=C/c1ccc(Br)cc1)c1nc2ccccc2[nH]1)c1ccco1,n,n,n,n,n,n
CN(CCO)c1cccc2c1S(=O)(=O)N(Cc1cn(Cc3ccccc3C(F)(F)F)nn1)Cc1ccccc1O2,x,x,x,n,x,x
CC(C)Oc1ccc(CNC(=O)c2ccc3nc(SCc4ccc(F)cc4)n(C)c3c2)cc1,n,x,n,n,x,x
O=C(NCc1ccccc1)[C@]1(C(F)(F)F)C[C@H](CCC2CCCCC2)CCCO1,n,n,n,x,x,x
Cc1cccc(NC(=S)NCc2cccn2C)c1,n,n,n,n,n,20.6µM
Cc1c(C(=O)Nc2ccc(-c3nnc4n3CCCCC4)cc2)oc2ccc(Br)cc12,n,n,u,n,8.2µM,n
O=C(CNc1cccc2ccccc12)N/N=C/c1ccc([N+](=O)[O-])o1,u,-96,16µM,n,n,u
CC(=O)c1ccc(Oc2cc(C)nc(NCc3ccccc3)n2)cc1,n,n,n,n,16µM,u
O=C1CCC[C@H]2C[C@H](NCc3cccc(F)c3)CC[C@]23CCCN13,x,x,x,n,x,x
Cc1c(C(=O)Nc2nccs2)oc2ccc(F)cc12,n,n,u,n,n,n
CCOc1ccc(CCNC(=O)c2cc3c(-c4ccccc4F)nn(C)c3s2)cc1OCC,n,x,18µM,n,n,u
Cc1ccc(S(=O)(=O)N2CCN(Cc3ccc4c(c3)OCO4)CC2)cc1,n,x,u,n,n,n
O=C(NCCCN1CCN(c2ccc(F)cc2)CC1)c1cnn(-c2ccc(F)cc2)c1-n1cccc1,n,x,u,n,18µM,u
COC(=O)Cn1nc(-c2ccc(C)c(S(=O)(=O)N(C)C)c2)c2ccccc2c1=O,n,n,n,n,18µM,n
Cc1ccc(NS(=O)(=O)c2cc(NC(=O)c3ccc4c(c3)NC(=O)CS4)ccc2C)c(C)c1,u,n,18µM,n,n,u
O=C(OC12CCCN(C1)/C(=C/c1cccc(Cl)c1)C2)c1ccccc1 (centres undefined),x,x,x,n,x,x
CCOC(=O)c1c(-c2ccc(OC)cc2)csc1NC(=O)CSc1ncnc2sccc12,n,n,15µM,n,n,n
Cc1cc(C)c(NC(=O)COC(=O)c2cccc3c2C(=O)c2ccccc2C3=O)c(C)c1,n,n,16.4µM,n,u,u
O=C(COC(=O)c1cc([N+](=O)[O-])ccc1NCCO)c1ccc(Cl)cc1,n,n,n,n,n,n
CCN(CCCN(C)C)c1ccc(/C=C/c2ccnc3ccccc23)cc1,x,x,x,x,u,n
